# TAG inh: inhibitors of triacylglycerol accumulation; inhibition, % at 12.5 µM; H9c2 cells, Nile Red lipid (TAG) fluorescence; cells loaded with 200 µM oleic acid; 230,000 tested, 0.66% active;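 active = pattern-corrected inhibition of lipid staining of at least 50% with the nuclear-stain viability signal not falling by more than 50%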;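 also: 0% = DMSO wells and 100% = triacsin C control wells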
# CHT allo act: human CHT allosteric activation; 310,000 tested, 0.49% active; Q9GZV3; CHT-expressing cells, membrane potential dye, choline EC20; stronger effect = higher value; LV-AA mutant CHT in HEK293 cells; B-score at 10 µM;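 active = initial fluorescence not abnormally high and integrated response B-score, plate-corrected, over 3 SD above library mean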
# Target sequence (Q9GZV3 whole entry, looked up): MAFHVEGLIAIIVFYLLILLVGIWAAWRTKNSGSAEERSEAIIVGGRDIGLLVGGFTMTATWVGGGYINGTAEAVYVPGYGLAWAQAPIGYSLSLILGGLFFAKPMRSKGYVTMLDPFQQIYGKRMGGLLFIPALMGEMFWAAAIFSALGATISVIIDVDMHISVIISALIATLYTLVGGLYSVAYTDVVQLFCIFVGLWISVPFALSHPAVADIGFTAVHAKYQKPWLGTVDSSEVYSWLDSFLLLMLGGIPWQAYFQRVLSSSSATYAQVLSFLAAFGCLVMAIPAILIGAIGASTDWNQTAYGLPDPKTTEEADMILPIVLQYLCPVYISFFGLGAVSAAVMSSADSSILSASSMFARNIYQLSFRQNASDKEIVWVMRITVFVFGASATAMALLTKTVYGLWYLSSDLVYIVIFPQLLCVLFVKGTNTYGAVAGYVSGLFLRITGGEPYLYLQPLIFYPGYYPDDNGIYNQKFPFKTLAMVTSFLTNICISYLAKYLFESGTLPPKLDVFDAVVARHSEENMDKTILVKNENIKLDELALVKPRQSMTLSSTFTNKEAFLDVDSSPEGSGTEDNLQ
# Kir21 inh: inhibitors of mouse Kir2.1 inward-rectifier potassium channel; P35561; HEK293-Kir2.1, FluxOR thallium flux fluorescence; stronger effect = lower value; B-score at 10 µM; 310,000 tested, 0.85% active;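 active = fluorescence ratio B-score at or below minus 3 SD of library scores, with starting-brightness B-score within 2 SD, cut at about -4.2 in these data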;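 also: channel flux triggered by added potassium and thallium sulfate stimulus; B-score of peak minus minimum fluorescence over baseline after thallium stimulus; more negative B-score means stronger Kir2.1 block with less thallium influx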
# CHT block: inhibits the human high affinity choline transporter; Q9GZV3; B-score at 10 µM; CHT-expressing cells, membrane potential dye, choline response; stronger effect = lower value; 310,000 tested, 0.86% active;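 active = B-score over 3 SD under the library average, and starting fluorescence ratio not unusually high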;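 also: choline stimulus applied at its EC90 after an EC20 pre-addition; B-score computed on integrated fluorescence ratio after choline addition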
# CHT block conf: human CHT inhibition, confirmatory screen; CHT-expressing cells, choline membrane potential dye; LV-to-AA substituted CHT, HEK293 cells; shares compounds with CHT block; CHT activity remaining % of control (stronger effect = lower value), % at 10 µM; 2,400 tested, 70% active; AID 493221;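 active = choline transporter activity left, mean of duplicates at 10 µM, below buffer-only control mean minus 3 SD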;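 also: depolarization triggered by choline at its EC90 following an EC20 pre-addition; 0% = hemicholinium-3 full block and 100% = buffer-only control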
# HEK293 CHT ctr: counter-screen for CHT inhibitors: effect in parental HEK293 cells | shares compounds with CHT block | membrane potential ratio readout (active if shifted either direction beyond buffer ±3SD; no single direction) at 10 µM | 2,400 tested, 4% active | membrane potential dye, choline response; active = decrease or increase beyond buffer ±3SD;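 also: parental cells lack the transporter so any hit is non-specific; ratio is peak minus trough fluorescence over baseline after EC90 choline challenge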
# * marks the source's active call; other numbers are inactive results; i = inactive; · = no result given. Shown are actives, neighbours in structure and some others; about 2% of the full set was active somewhere.
SMILES,TAG inh,CHT allo act,Kir21 inh,CHT block,CHT block conf,HEK293 CHT ctr
C=Cn1cc[n+](CC(=O)c2ccc(Cl)cc2)c1,·,i,1.14,-6.67*,47.9%*,i
O=[N+]([O-])c1cc(NS(=O)(=O)c2ccc(Cl)nc2)ccc1Cl,13.3,i,0.45,-6.17*,42.3%*,i
O=C(/C=C/c1ccc([N+](=O)[O-])cc1)c1ccco1,·,i,-1.81,i,·,·
CC(NC(=O)/C(C#N)=C/c1ccc([N+](=O)[O-])o1)c1ccccc1 (stereo unspecified),·,i,-7.65*,-5.3*,61.8%*,i
CC1CCCCN1CCNC(=O)CN1C(=O)CSc2ccc(S(=O)(=O)N3CCCCC3)cc21 (stereo unspecified),·,i,-1.24,-6.68*,44.5%*,i
Cc1ccc(CSc2nnc(C)c(=O)[nH]2)cc1,·,i,-0.1,-7.87*,i,i
COc1ccc(OCCSc2nnc(C)n2-c2ccccc2)cc1,·,i,-1.18,-4.99*,i,i
CCOC(=O)c1cc(C(=O)NC(C)c2ccccc2)c(=O)[nH]c1C (stereo unspecified),-4.0,i,0.6,-11.5*,26.3%*,i
Cc1nnc(SCc2nnc(-c3cccs3)o2)n1C,-14.9,i,0.02,-7.02*,i,i
N#CC(C#N)=c1ccc2c(c1)N1C3=C(CCCC3)CC3CCCCC31N=2 (stereo unspecified),92.4*,i,1.1,-11.2*,62.2%*,i
CN(C(=O)COC(=O)c1ccc(Br)c(S(=O)(=O)N2CCOCC2)c1)C1CCCCC1,-14.8,·,·,·,·,·
Cc1ccc(C(=O)O/N=C(\N)c2cccc([N+](=O)[O-])c2)cc1,·,i,0.73,i,·,·
CCN(CCn1cccn1)C(=O)c1cc(COc2c(F)cccc2F)on1,10.1,i,0.47,-5.52*,i,i
C[C@@H]1CN([C@@H](C)CO)C(=O)CCCn2nncc2CO[C@H]1CN(C)Cc1ccc(Oc2ccccc2)cc1,-5.9,·,·,·,·,·
COC(=O)C(C)Sc1nc2c(c(=O)[nH]c(=O)n2C)n1CCCc1ccccc1 (stereo unspecified),4.6,i,-0.1,-9.31*,21.1%*,i
C/C=C(\C)CN1CCC(Oc2cccc(C(=O)NCc3ccccn3)c2)CC1,4.7,i,-0.71,-9.07*,21.1%*,i
O=C(COc1ccc(F)cc1)Nc1c(C(=O)N2CCC(N3CCCCC3)CC2)oc2ccccc12,·,i,-3.5,-11.9*,28.8%*,i
N=c1c2c(n(Cc3ccccc3)c3c1CCC3)CCC2,-26.2,i,0.6,i,·,·
N#Cc1ccc(NC(=O)COC(=O)c2cccc(S(=O)(=O)N3CCCC3)c2)cc1,-7.0,·,·,·,·,·
CC(C)(C)C(=O)Oc1cccc(Nc2ncnc3ccccc23)c1,·,i,-3.9,-5.01*,61.2%*,i
Clc1ccccc1OCc1nc(-c2ccncc2)no1,-8.0,i,·,-6.41*,16.3%*,-11.3*
Cc1ccc(NC(=O)COC(=O)CN2C(=O)COc3ccccc32)cc1,5.7,i,-0.31,-4.96*,43.0%*,i
COc1cccc2c1C1COC3C4CC(C(=O)O)C(C(C2)N13)N4C (stereo unspecified),7.0,·,·,·,·,·
O=S(=O)(CC(O)CS(=O)(=O)c1ccc(Cl)cc1)c1ccccc1 (stereo unspecified),-13.9,i,-1.71,i,·,·
CCOC(=O)c1ccc2c(c1)[n+](CC)c(C)n2-c1ccccc1,-14.1,i,-0.36,i,·,·
SMILES,TAG inh,CHT allo act,Kir21 inh,CHT block,CHT block conf,HEK293 CHT ctr
C=CCNC(=O)c1ccc(C2SCC(=O)N2Cc2ccccc2)cc1 (stereo unspecified),4.0,i,-0.53,-6.97*,70.0%*,i
COc1cc(C(=O)Nc2scc(-c3ccc(C)cc3)c2C(=O)O)cc(OC)c1OC,-19.0,i,2.68,-6.56*,56.4%*,i
O=S(=O)(c1cc(Cl)cc(Cl)c1)N1CCCC1c1nc2ccccc2s1 (stereo unspecified),-5.8,i,1.05,i,·,·
COc1cc2nc(N3CCN(c4cc(C)ccc4C)CC3)nc(N)c2cc1OC,·,i,-1.61,i,·,·
OCCCn1c(C2CCCN2c2nc(-c3ccc(F)cc3)cs2)nc2cc(Cl)c(Cl)cc21 (stereo unspecified),49.5,i,1.31,i,·,·
CCCCc1cc(O)c(CCCC)c(O)c1,·,i,-1.33,-5.21*,67.5%*,i
Cc1cc(OCC(=O)OCC(=O)NCc2cccs2)ccc1Cl,-9.8,·,·,·,·,·
CCCS(=O)(=O)N1CCN(Cc2ccco2)CC1,-20.3,i,0.23,-6.69*,i,i
COc1ccc(C(=O)CSc2nnc(-c3ccco3)n2C)cc1,·,i,-0.53,-5.4*,i,i
CC(CC1C(C#N)=C(N)SC(N)=C1C#N)c1ccccc1 (stereo unspecified),11.7,i,0.5,-5.35*,i,i
Cc1ccc(C)c(NC(=O)CSc2nnc(CNC(=O)c3cccs3)o2)c1,·,i,-0.92,i,·,·
Cc1cc(C)c(NC(=O)c2ccc[n+](Cc3ccc([N+](=O)[O-])cc3)c2)c(C)c1,·,i,1.93,-10.3*,10.8%*,i
O=S(=O)(c1ccc2ccccc2c1)N1CCN=C1SCc1cccnc1,-1.8,i,-5.02*,-5.01*,i,i
COc1ccc(OC)c(S(=O)(=O)N2CCN(Cc3ccccc3)CC2)c1,·,i,-0.04,i,·,·
COc1ccc(-c2csc3ncnc(N4CCN(CCO)CC4)c23)cc1,·,i,-0.26,-7.87*,41.8%*,i
Cc1cc(O)ccc1C1(c2ccc(O)cc2C)OC(=O)c2ccccc21,-9.0,i,-2.06,-12.1*,62.9%*,i
CN1/C(=C/C(=O)CSc2ccccc2C(=O)O)C(C)(C)c2ccccc21,-11.8,i,1.16,i,·,·
COc1cc(NC(=O)CSc2ncnc3sc4c(c23)CCCC4)c(C(=O)O)cc1OC,·,i,-0.29,i,·,·
O=C(NCc1ccc(Cl)cc1)c1ccc(CNc2c(N3CCCC3)c(=O)c2=O)cc1,2.3,i,0.79,-6.24*,i,i
CCCN1CCN(CCCNC(=S)Nc2ccc3nc(N4CCN(CC)CC4)cc(C)c3c2)CC1,20.0,i,-0.12,-6.66*,13.3%*,i
CC(C)c1ccc(S(=O)(=O)N2CCC(C(=O)NCC3(N(C)C)CCCCC3)CC2)cc1,-10.7,i,-1.12,-6.05*,21.9%*,i
Nc1ccc(C23CC4CC(CC(CO)(C4)C2)C3)cc1,4.0,i,-0.02,i,·,·
Cn1c(C(=O)O)c(C=O)c2ccccc21,1.3,i,-0.66,-6.68*,i,i
C=CCOC(=O)C1=C(C)N=C2SCCC(=O)N2C1/C=C/c1ccccc1 (stereo unspecified),·,i,0.47,i,·,·
COc1cccc(-c2cc(-c3cccnc3)nc(N)c2C#N)c1,-5.4,i,0.41,-7.27*,i,i
